Assay outcomes (PubChem)
Most compounds without a hit are left out; they make up all but 8.2% or so of the library.
KB-V1 cytotox: kills drug-selected multidrug resistant KB-V1 cells | KB-V1 MDR cells viability, CellTiter-Glo, 72 h | Potency, µM (series often up to 46.1 µM), actives largely listed as cytotoxic | 400,000 tested, 3.4% active; further: nearly all actives have a fitted effect of over 60% in size
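Drug-selected KB-V1 cells, grown in DMEM lacking phenol red with 10% FBS, receive compound titrations; after three days at 37 degrees C, surviving cell ATP is quantified by CellTiter-Glo luminescence and responses normalized and curve-fitted.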
KB-3-1 cytotox: kills parental KB-3-1 adenocarcinoma cells. KB-3-1 viability, CellTiter-Glo ATP luminescence, 72 h. Potency, µM (series often up to 46.1 µM), hits mostly cytotoxic. 400,000 tested, 1.4% active. AID 1347075; further: nearly all actives have a fitted effect of over 60% in size
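Cytotoxicity in the drug-sensitive parental line KB-3-1 was scored as loss of CellTiter-Glo luminescence following 72 h incubation with compound. Values come from curve fitting of normalized concentration-response data.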
ELG1 repair inh: ELG1-dependent DNA repair inhibition | 330,000 tested, 2.3% active | Potency, µM (series often up to 46.1 µM), most hits filed as inhibitors | HEK293T ELG1-luciferase reporter, luminescence, 16 h; DNA damage induced by 5-fluorouridine | AID 504467; further: nearly all actives have a fitted effect of over 55% in size
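Cells (2,000 per well) received 5-fluorouridine plus test compound or DMSO and were incubated 16 hr at 37 °C, 5% CO2. Luciferase activity was read by luminescence 30 min after ONE-Glo addition; signal suppression marked inhibition of damage-induced ELG1 function.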
MCF10A rerep: inducers of DNA re-replication in MCF 10A breast cells. MCF 10A DNA re-replication, Hoechst nuclear intensity, 48 h. 350,000 tested, 2.9% active. Potency, µM (series often up to 46.1 µM), most hits filed as activators; further: nearly all actives have a fitted effect of over 50% in size
SW480 rerep: induces DNA re-replication in SW480 colon adenocarcinoma cells. SW480 DNA re-replication, Hoechst DNA content imaging, 48 h. Potency, µM (highest dose often 46.1 µM), hits mostly activators. 340,000 tested, 1.8% active. AID 624297; further: nearly all actives have a fitted effect of over 55% in size
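Compounds, transferred as 23 nL by pin tool, were incubated with cells for 48 hr; DNA content per nucleus was then quantified by Hoechst staining and fluorescence plate imaging.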
Of the large screens only hits and unclear results are named; the others gave an inactive call. The call rests on the fitted dose curve; in most records, active means well fitted curve in the direction sought with a large enough effect; inconclusive means small, poorly fitted or top-dose-only effect, or another doubt; inactive means no such curve, though single readings can be large; an effect the other way counts as inactive or inconclusive.

Cc1cc2nnc(SCC(=O)NCc3cccs3)n2c2ccccc12	none (no result: ELG1 repair inh)
CCOc1ccc2nc(/N=C/c3c(C)[nH]n(-c4ccc(C)cc4)c3=O)sc2c1	KB-V1 cytotox 10µM, KB-3-1 cytotox 12µM, ELG1 repair inh inconclusive
COc1ccc(NC(=O)c2sc(=O)n(Cc3ccccc3C#N)c2C)cc1OC	KB-V1 cytotox 5.8µM, KB-3-1 cytotox inconclusive (no result: ELG1 repair inh, MCF10A rerep, SW480 rerep)
COc1ccc(CCNC(=O)c2cc(=O)c3ccc(C)cc3o2)cc1OC	KB-V1 cytotox inconclusive, KB-3-1 cytotox inconclusive, ELG1 repair inh 16µM, SW480 rerep inconclusive
O=C(C[C@@H]1CC[C@@H](NC(=O)Nc2cccc(F)c2)[C@@H](CO)O1)NCC1CCCCC1	none (no result: ELG1 repair inh, MCF10A rerep, SW480 rerep)
O=C1NCC(O)=C1C=NCCO	none
O=C(Nc1cc(Cl)ccc1-n1cncn1)c1ccc([N+](=O)[O-])o1	KB-V1 cytotox inconclusive, KB-3-1 cytotox 13µM, MCF10A rerep inconclusive, SW480 rerep 21µM
CCCCc1ccc(NC(=O)C(=O)NCCN2CCN(C(=O)c3ccc([N+](=O)[O-])cc3)CC2)cc1	none
CC(C)n1c(O)c(N=Nc2ccc(Cl)nn2)c2ccccc21	KB-V1 cytotox 12µM
CCCNC(=O)c1cn(CC)c2cc(N3CCN(C(=O)c4ccco4)CC3)c(F)cc2c1=O	ELG1 repair inh 13µM
O=C(NCc1cccnc1)c1ccc(-c2cc(Cl)ccc2Cl)o1	ELG1 repair inh 23µM, MCF10A rerep inconclusive
Cc1cccc(C(=O)NCc2nnc(SCC(=O)Nc3ccccc3F)n2-c2ccccc2)c1	none (no result: ELG1 repair inh, MCF10A rerep, SW480 rerep)
CN1C(=S)SC(C)(C)C1N(O)C(=O)Nc1ccc(Cl)cc1 (centres undefined)	none
Cc1ccc(NS(=O)(=O)c2ccc3c(c2)C(Cl)(Cl)C(=O)N3)cc1C	none (no result: ELG1 repair inh, MCF10A rerep, SW480 rerep)
O=S(=O)(Nc1cccc(-c2ccc(N3CCOCC3)nn2)c1)c1ccc(F)c(C(F)(F)F)c1	KB-V1 cytotox inconclusive (no result: ELG1 repair inh, MCF10A rerep, SW480 rerep)
CCOc1ccc(NC(=O)/C(C#N)=C/c2cn(CC(=O)O)c3ccccc23)cc1	ELG1 repair inh inconclusive, MCF10A rerep inconclusive
O=C(c1ccco1)N1CCN(c2ncnc3c2nnn3Cc2ccccc2Cl)CC1	KB-V1 cytotox 5.8µM, ELG1 repair inh 23µM
COc1cc(C(=O)Nc2sc3c(c2C(=O)NCc2ccco2)CCCC3)cc(OC)c1OC	ELG1 repair inh inconclusive, MCF10A rerep 18µM
Nc1cc(=O)[nH]c(SCc2ccccc2Cl)n1	none
COc1ccc(NC(=O)N2CCCC(c3nc(-c4ccc(OC)cc4)no3)C2)cc1 (centres undefined)	none
O=C(Nc1cccc(C(F)(F)F)c1)C1Cc2c(-c3ccco3)ccnc2O1 (centres undefined)	none (no result: ELG1 repair inh, MCF10A rerep, SW480 rerep)
O=C1NC(c2ccc(Br)cc2)Nc2ccccc21 (centres undefined)	KB-V1 cytotox 6.5µM, KB-3-1 cytotox inconclusive, ELG1 repair inh inconclusive, MCF10A rerep 18µM, SW480 rerep inconclusive
CCCCN(C)c1ncnc2c1cnn2-c1cccc(Cl)c1	none (no result: ELG1 repair inh, MCF10A rerep, SW480 rerep)
CC1(C(=O)NCc2ccco2)Cc2c(-c3ccc(C(N)=O)cc3)ccnc2O1 (centres undefined)	KB-3-1 cytotox 18µM (no result: ELG1 repair inh, MCF10A rerep, SW480 rerep)
CCCCCc1ccc(-c2ccc(=O)[nH]n2)cc1	KB-V1 cytotox 5.2µM, KB-3-1 cytotox 6.5µM, ELG1 repair inh inconclusive
Cc1noc(C)c1COC(=O)c1cccc(S(=O)(=O)N2CCCCCC2)c1	KB-V1 cytotox inconclusive, ELG1 repair inh 5.8µM, MCF10A rerep inconclusive
CCOc1ccc(N(CC(=O)Nc2ccccc2OC)S(C)(=O)=O)cc1	KB-V1 cytotox inconclusive, KB-3-1 cytotox inconclusive, MCF10A rerep inconclusive, SW480 rerep inconclusive
COc1ccc(Nc2nc(-c3ccccc3)nc3ccccc23)cc1	KB-V1 cytotox inconclusive, KB-3-1 cytotox inconclusive, ELG1 repair inh 21µM
Cc1cc(C)n2nc(C(=O)OCC(=O)N(C)C3CCS(=O)(=O)C3)nc2n1 (centres undefined)	KB-3-1 cytotox inconclusive
COC(=O)c1cccc(NS(=O)(=O)c2ccc(OC)cc2)c1C	KB-V1 cytotox 9.2µM, KB-3-1 cytotox 8.2µM, ELG1 repair inh inconclusive, MCF10A rerep 5.8µM, SW480 rerep inconclusive
O=C(CCCc1ccccc1)NCCS(=O)(=O)N1CCN(c2ccccc2)CC1	none (no result: ELG1 repair inh, MCF10A rerep, SW480 rerep)
COCC(=O)Nc1c(I)c(C(=O)NC[C@@H](O)CO)c(I)c(C(=O)N(C)C[C@@H](O)CO)c1I	none (no result: KB-V1 cytotox, KB-3-1 cytotox, ELG1 repair inh)
CCN1C(=O)CC(C(=O)Nc2ccc(F)cc2)SC1=Nc1cccc(OC)c1 (centres undefined)	KB-V1 cytotox 18µM, KB-3-1 cytotox inconclusive
COc1ccc(NC(=O)CN2C(=O)CC(c3ccco3)Sc3ccccc32)cc1OC (centres undefined)	KB-V1 cytotox 18µM (no result: ELG1 repair inh, MCF10A rerep, SW480 rerep)
Cc1ccc(C(=O)c2coc3c2C(=O)C(=O)c2ccccc2-3)cc1	KB-V1 cytotox inconclusive, ELG1 repair inh inconclusive
OCCOC[C@H]1O[C@H](OCCO)[C@H](OCCO)[C@@H](OCCO)[C@@H]1OCCO (tested in a mixture with another compound)	none (no result: KB-V1 cytotox, KB-3-1 cytotox, ELG1 repair inh)
O=C(C1CCCN(S(=O)(=O)c2cccc3nsnc23)C1)N1CC=C(c2ccccc2)CC1 (centres undefined)	KB-V1 cytotox inconclusive, KB-3-1 cytotox inconclusive, ELG1 repair inh inconclusive
CC1(C(=O)Nc2ccc3c(c2)OCO3)CCN1C(=O)Cc1ccc(-c2ccccc2)cc1 (centres undefined)	KB-V1 cytotox 3.3µM, KB-3-1 cytotox 12µM (no result: ELG1 repair inh, MCF10A rerep, SW480 rerep)
COc1ccc(NC(=O)N(C2CCCCC2)C2CCN(C(C)C)CC2)c(OC)c1	KB-V1 cytotox 15µM
COc1ccc(-c2c(C)sc(NC(=O)c3ccnn3C)c2C#N)cc1	KB-V1 cytotox inconclusive, KB-3-1 cytotox 10µM
CCCCOC(=O)CSc1nnc(-c2ccc(C)cc2)o1	none (no result: ELG1 repair inh, MCF10A rerep, SW480 rerep)
CCOC(=O)N1CCC(NS(=O)(=O)c2ccc3c(c2)oc(=O)n3C)CC1	none
CC1=Nc2cc(C(=O)NCc3ccccc3Cl)ccc2Sc2c(C)ccc(C)c21	KB-V1 cytotox 1.5µM, KB-3-1 cytotox 1µM (no result: ELG1 repair inh, MCF10A rerep, SW480 rerep)
O=C(Nc1ccc(Br)cc1)c1cc2ccccn2n1	KB-3-1 cytotox inconclusive, ELG1 repair inh inconclusive
Cc1ccc(S(=O)(=O)NCl)cc1	none (no result: KB-V1 cytotox, KB-3-1 cytotox, ELG1 repair inh)
Cc1ccc(C)c(NC(=O)CSc2ccc3nc(-c4ccccc4)cn3n2)c1	none (no result: ELG1 repair inh, MCF10A rerep, SW480 rerep)
Cc1nnn(-c2nonc2N)c1C(=O)N/N=C/c1ccccc1O	KB-V1 cytotox inconclusive, KB-3-1 cytotox inconclusive, ELG1 repair inh inconclusive, SW480 rerep 2.6µM
COc1ccc(C(CNC(=O)c2ccc(C)o2)N2CCOCC2)cc1 (centres undefined)	none
Cc1ccccc1OCC(O)CO (centres undefined)	none (no result: KB-V1 cytotox, KB-3-1 cytotox, ELG1 repair inh)
Cc1cccc2nc(-c3ccccc3)nc(N[C@@H](CO)c3ccccc3)c12	KB-V1 cytotox inconclusive, KB-3-1 cytotox inconclusive, ELG1 repair inh 9.2µM, MCF10A rerep inconclusive
O=C(Cn1cnc2ccccc21)Nc1cccc(S(=O)(=O)N2CCCC2)c1	none
